The values that follow come from PubChem BioAssay (NCI).

The panel holds about 83,000 compounds, 20% with a hit somewhere; the sample as a whole holds those more often.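 Activity criterion: percent growth below 10, measured after cells in 96-well plates were exposed to a single compound concentration for 48 hours.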 Values without a mark were called inactive. Activity calls are given as the source filed them.

The test system of this assay is HL-60(TB) leukemia. In words: NCI-60 one-dose screen, 48 h (100 = growth as untreated, 0 = no growth, -100 = all killed). To be noted: 10 µM unless noted.
Turning to `CC1(COc2ccc3ncc(C#Cc4cncc(C(=O)Nc5cc(C(C)(C)C)on5)c4)n3n2)COC1`, the growth is 23%.

For the compound `COc1cc(-c2ccc3ncnc(NCc4ccccc4)c3c2)cnc1OC`, the growth was 66%.

`CCN1C(=S)N(c2ccccc2)C2NC(=O)N(/N=C/C=C/c3ccccc3OC)C21` (stereo not given): the growth was 64.2%.

As for `COc1cc(Cn2cc3c(c2)-c2onc(CN4CCOCC4)c2CC3)cc(OC)c1OC`, the growth is 99.9%.

Regarding `O=C(CCn1c[n+](CC(=O)c2ccc(-c3ccccc3)cc2)c2ccccc21)Nc1cccc2cccnc12`, the growth was -42.3% (active).

As for `COc1cccc2c1CN(C(=O)c1ccc(O)c(C(=O)N3Cc4ccc(OCCC[P+](c5ccccc5)(c5ccccc5)c5ccccc5)cc4C3)c1)C2`, the growth was 41.3%.

`Cc1nc(-c2cc3ccccc3oc2=O)ccc1C(=O)/C=C/c1ccc(Cl)c(Cl)c1`: the growth was 97.9%.

In the case of `CCOC(=O)c1c(Nc2ccccc2)nn2c(-c3ccc(OC)cc3)ccnc12`, the growth was 77.3%.

In the case of `COc1cccc(N2CCN(c3ncnc4c3[nH]c3ccc(F)cc34)C[C@H]2C)c1`, the growth was 33%.

Take `Cc1ccc(C(=O)Nc2ccc(CNCCN3CCOCC3)c(C(F)(F)F)c2)cc1C#Cc1cnc2cccnn12`: the growth is -21.3% (active).

On to `NS(=O)(=O)c1ccc(CCn2c(-c3ccc(C(=O)O)cc3)nc(-c3ccccc3)c2-c2ccccc2)cc1`, for which the growth was 101%.

For the compound `O=S(=O)(Oc1ccc(-c2cn3ccoc3n2)cc1)c1cccc(C(F)(F)F)c1`, the growth is 105%.

Take `Cc1ccc(NC(=O)/C=C/c2ccc(OCCCOc3ccc4c(C)cc(=O)oc4c3)cc2)cc1`: the growth was 98.5%.

In the case of `Nc1cc(-c2c[nH]c3ccccc23)nc2cc(-c3c[nH]c4ccccc34)nn12`, the growth is 40.1%.

For `COc1ccc(-c2cc(-c3cccc4ccccc34)n3c(n2)nc2ccccc23)cc1OC`, the growth is -7.71% (active).

On to `O=C(CSc1nnc(-c2ccc(Cl)cc2)n1-c1ccccc1)Nc1cccc(F)c1`, for which the growth is 71.7%.

As for `Cc1ccc2c(n1)C(=O)C(Cl)=C(Nc1ccc(C#N)cc1)C2=O`, the growth was 17.4%.

As to `C#Cc1ccc(C(=O)NCc2ccc(/C=C/C(=O)c3nccn3C)cc2)cc1`, the growth was 0.695% (active).

On to `COc1ccc(-c2oc3cc(O)cc(O)c3c(=O)c2OC)cc1O`, for which the growth was -6.5% (active).

For `C=CC(=O)N1CC=C(c2cc3c(N[C@H](C)c4ccccc4)ncnc3[nH]2)CC1`, the growth was 104%.

Turning to `CS(=O)c1nccc(-c2c(-c3ccc(F)c(OCc4ccccc4)c3)nc3sccn23)n1` (stereo not given), the growth was -6.35% (active).

As to `CCCCSC1=C(Cl)CN(c2ccccc2)C1=O`, the growth was 105%.

`CC(C)(C)n1nnnc1C(Nc1nccs1)c1cc2cccc3ccc4cccc1c4c32` (stereo not given): the growth is 90.2%.

On to `COc1ccc(Cn2cc3c(c2-c2ccccc2)CCCc2cnoc2-3)cc1`, for which the growth is 6.55% (active).

Consider `CCNC(=O)Oc1ccc(/C(=C(/C)c2ccc(Cl)cc2)c2ccc(OCCN(C)C)cc2)cc1`, for which the growth was 52.7%.

`O=C(COc1ccc(/C=C2\C(=O)Nc3ccc(F)cc32)cc1)Nc1ccccc1`: the growth was 95.9%.

For the compound `CS(=O)c1nccc(-c2c(-c3ccc(F)c(OCCc4ccc(F)cc4)c3)nc3sccn23)n1` (stereo not given), the growth was -13.4% (active).

Consider `Cn1cc(-c2cc(N)n3nc(-c4cn(C)c5ccc(Br)cc45)cc3n2)c2cc(Br)ccc21`, for which the growth is 26.7%.

Turning to `COc1ccc(/C=N\NC(=O)c2ccc3nc(-c4ccc(Br)cc4)[nH]c3c2)cc1`, the growth is 84.4%.

For `CCOC(=O)c1c(Nc2ccccc2)nn2c(-c3ccc(Br)cc3)ccnc12`, the growth is 90.6%.

For `O=C(Nc1cccc(Cl)c1)Nc1nc2cc([N+](=O)[O-])ccc2o1`, the growth is 52.7%.

With `COc1ccc(-c2ccc3c4c(cccc24)C(=O)N(N2C(=O)c4cccc5cccc(c45)C2=O)C3=O)cc1`, the growth was 103%.

In the case of `Cc1cc(O)c(=O)cc2c1C[C@H]1CC(C)(C)/C=C/C[C@]3(C)Oc4cc(=O)c(O)cc(C)c4C[C@H]3C[C@H](O)[C@@]1(C)O2`, the growth is -31.8% (active).

`CC(=O)Nc1cccc(-n2cnc3cc(-c4ccc(O)cc4)ccc32)c1`: the growth was 6.68% (active).

Consider `CN(C)CCCOc1ccc(C(=C(c2ccccc2)C2CCCC2)c2ccc(OCCCN(C)C)cc2)cc1`, for which the growth is -57.1% (active).

In the case of `COc1ccc(-c2nc3cc(Cl)c(Cl)cc3n2CC(=O)N=Nc2c(O)[nH]c3ccc(Br)cc23)cc1`, the growth was 80.2%.

Consider `N#Cc1ccc(/C=N/NC(=O)c2[nH]c3ccc(Br)cc3c2-c2ccccc2)s1`, for which the growth was -40% (active).

As to `O=C(Nc1ccc(N2CCOCC2)cc1)Nc1ccc2c(ccn2C(=O)c2cccc(F)c2)c1`, the growth was 96.7%.

As for `Cc1ccc(CNS(=O)(=O)/N=C2\NC(=O)NC2=C(Cl)Cl)cc1`, the growth was 28.6%.

As for `CC(C)(O)c1cncc(-c2ccc3ncnc(N4CCc5cc(F)c(Cl)cc54)c3c2)c1`, the growth was 1.38% (active).
